This note sets out measurements from ChEMBL document CHEMBL2218924, “A broad activity screen in support of a chemogenomic map for kinase signalling research and drug discovery” (Biochem J, 2013).

Each structure is given as a SMILES string.

For test [1], the target named is T1, Ephrin type-A receptor 3 (Homo sapiens) (UniProt P29320).
T1 sequence (whole entry): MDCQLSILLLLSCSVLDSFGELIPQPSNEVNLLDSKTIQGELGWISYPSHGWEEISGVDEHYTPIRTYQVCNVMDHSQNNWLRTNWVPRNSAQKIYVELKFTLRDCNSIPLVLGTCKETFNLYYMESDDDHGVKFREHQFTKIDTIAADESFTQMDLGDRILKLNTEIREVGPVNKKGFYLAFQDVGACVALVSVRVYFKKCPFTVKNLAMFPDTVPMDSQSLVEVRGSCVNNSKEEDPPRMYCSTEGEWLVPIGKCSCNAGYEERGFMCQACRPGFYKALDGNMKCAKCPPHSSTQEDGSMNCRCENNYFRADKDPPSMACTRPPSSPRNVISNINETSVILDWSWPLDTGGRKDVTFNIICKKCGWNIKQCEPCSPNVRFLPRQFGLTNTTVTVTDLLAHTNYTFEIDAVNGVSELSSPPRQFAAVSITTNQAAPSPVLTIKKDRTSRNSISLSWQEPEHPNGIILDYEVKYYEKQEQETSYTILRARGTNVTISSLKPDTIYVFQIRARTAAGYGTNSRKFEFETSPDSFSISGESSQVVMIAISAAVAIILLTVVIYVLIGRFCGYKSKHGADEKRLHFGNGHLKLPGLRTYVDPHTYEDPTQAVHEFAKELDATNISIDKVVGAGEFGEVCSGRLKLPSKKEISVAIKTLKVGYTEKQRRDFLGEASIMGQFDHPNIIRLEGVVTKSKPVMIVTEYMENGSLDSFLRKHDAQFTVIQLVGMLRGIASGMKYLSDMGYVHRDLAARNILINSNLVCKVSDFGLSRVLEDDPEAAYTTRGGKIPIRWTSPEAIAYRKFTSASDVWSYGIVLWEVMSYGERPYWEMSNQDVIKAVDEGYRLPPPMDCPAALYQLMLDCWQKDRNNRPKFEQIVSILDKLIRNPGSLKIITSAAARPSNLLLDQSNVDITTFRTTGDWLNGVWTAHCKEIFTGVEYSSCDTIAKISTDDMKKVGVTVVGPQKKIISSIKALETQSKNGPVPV
The following applies: at 10 µM.

Test [2] addresses Ephrin type-A receptor 4 (Homo sapiens) (UniProt P54764). The following applies: at 1 µM.
For test [3] the target is unchanged. Conditions: at 10 µM; call rule not given here.
Test [4] addresses Ephrin type-A receptor 5 (Homo sapiens) (UniProt P54756). Conditions: at 1 µM.
Test [5] shares this target. The following applies: at 10 µM.
The target of test [6] is Ephrin type-A receptor 7 (Homo sapiens) (UniProt Q15375). Conditions: at 1 µM.
Test [7] shares this target. The following applies: at 10 µM.
The target of test [8] is T2, Ephrin type-A receptor 8 (Homo sapiens) (UniProt P29322).
T2 sequence (whole entry): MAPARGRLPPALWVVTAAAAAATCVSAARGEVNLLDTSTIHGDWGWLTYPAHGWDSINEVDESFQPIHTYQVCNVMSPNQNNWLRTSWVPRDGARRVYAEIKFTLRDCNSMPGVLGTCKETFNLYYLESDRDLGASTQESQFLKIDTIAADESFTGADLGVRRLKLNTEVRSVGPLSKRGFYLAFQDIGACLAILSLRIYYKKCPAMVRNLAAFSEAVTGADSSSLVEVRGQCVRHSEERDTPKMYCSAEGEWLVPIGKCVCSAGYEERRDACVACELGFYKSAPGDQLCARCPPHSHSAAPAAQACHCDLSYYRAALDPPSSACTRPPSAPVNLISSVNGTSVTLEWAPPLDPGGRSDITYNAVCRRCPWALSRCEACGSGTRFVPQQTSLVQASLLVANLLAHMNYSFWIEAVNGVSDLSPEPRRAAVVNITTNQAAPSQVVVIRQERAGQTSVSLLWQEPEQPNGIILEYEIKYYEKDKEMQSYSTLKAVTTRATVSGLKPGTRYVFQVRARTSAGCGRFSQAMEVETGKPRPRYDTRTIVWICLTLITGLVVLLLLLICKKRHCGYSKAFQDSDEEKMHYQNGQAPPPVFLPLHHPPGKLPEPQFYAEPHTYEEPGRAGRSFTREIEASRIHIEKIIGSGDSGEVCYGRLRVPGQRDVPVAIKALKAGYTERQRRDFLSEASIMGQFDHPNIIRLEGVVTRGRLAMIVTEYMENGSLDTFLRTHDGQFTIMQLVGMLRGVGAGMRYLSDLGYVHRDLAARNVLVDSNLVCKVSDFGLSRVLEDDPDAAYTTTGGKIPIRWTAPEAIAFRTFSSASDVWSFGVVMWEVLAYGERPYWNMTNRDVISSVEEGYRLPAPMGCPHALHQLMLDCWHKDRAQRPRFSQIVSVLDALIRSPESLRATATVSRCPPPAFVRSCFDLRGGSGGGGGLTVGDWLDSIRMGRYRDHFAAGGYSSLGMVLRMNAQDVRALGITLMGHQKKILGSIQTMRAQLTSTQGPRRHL
The following applies: at 1 µM.

Test [9] addresses T2, Ephrin type-A receptor 8 (Homo sapiens). Conditions: at 10 µM.
Test [10] concerns the target T3, Ephrin type-B receptor 2 (Homo sapiens) (UniProt P29323).
T3 sequence (whole entry): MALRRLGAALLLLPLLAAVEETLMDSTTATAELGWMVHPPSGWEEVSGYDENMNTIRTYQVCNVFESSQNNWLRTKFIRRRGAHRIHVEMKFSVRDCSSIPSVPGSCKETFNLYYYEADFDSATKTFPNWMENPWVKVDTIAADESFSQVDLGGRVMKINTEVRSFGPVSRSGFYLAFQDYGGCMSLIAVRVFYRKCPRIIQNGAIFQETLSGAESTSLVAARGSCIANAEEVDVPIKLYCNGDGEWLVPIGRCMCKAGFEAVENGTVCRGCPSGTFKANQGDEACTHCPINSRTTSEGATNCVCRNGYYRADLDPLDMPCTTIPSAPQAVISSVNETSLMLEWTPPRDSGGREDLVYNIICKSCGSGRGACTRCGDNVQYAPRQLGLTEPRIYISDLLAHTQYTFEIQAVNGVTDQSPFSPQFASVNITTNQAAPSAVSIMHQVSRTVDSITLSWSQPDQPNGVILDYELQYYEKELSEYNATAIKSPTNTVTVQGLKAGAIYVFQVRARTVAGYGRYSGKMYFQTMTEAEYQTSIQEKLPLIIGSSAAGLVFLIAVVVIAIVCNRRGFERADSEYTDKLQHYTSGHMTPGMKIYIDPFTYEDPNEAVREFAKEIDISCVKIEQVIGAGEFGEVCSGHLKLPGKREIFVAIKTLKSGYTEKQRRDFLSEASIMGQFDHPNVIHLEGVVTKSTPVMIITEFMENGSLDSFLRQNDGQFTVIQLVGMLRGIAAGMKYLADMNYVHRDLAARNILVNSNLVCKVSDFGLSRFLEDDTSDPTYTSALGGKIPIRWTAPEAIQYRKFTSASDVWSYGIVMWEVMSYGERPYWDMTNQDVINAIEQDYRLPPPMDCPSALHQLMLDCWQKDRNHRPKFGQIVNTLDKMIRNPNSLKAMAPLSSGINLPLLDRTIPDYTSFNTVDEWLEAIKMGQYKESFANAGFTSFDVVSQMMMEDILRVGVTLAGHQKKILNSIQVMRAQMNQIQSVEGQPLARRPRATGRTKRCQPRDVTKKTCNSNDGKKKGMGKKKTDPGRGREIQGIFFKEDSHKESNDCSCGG
The following applies: at 1 µM.

The target in test [11] is T3, Ephrin type-B receptor 2 (Homo sapiens). Conditions: at 10 µM.
Test [12] deals with T4, Ephrin type-B receptor 3 (Homo sapiens) (UniProt P54753).
T4 sequence (whole entry): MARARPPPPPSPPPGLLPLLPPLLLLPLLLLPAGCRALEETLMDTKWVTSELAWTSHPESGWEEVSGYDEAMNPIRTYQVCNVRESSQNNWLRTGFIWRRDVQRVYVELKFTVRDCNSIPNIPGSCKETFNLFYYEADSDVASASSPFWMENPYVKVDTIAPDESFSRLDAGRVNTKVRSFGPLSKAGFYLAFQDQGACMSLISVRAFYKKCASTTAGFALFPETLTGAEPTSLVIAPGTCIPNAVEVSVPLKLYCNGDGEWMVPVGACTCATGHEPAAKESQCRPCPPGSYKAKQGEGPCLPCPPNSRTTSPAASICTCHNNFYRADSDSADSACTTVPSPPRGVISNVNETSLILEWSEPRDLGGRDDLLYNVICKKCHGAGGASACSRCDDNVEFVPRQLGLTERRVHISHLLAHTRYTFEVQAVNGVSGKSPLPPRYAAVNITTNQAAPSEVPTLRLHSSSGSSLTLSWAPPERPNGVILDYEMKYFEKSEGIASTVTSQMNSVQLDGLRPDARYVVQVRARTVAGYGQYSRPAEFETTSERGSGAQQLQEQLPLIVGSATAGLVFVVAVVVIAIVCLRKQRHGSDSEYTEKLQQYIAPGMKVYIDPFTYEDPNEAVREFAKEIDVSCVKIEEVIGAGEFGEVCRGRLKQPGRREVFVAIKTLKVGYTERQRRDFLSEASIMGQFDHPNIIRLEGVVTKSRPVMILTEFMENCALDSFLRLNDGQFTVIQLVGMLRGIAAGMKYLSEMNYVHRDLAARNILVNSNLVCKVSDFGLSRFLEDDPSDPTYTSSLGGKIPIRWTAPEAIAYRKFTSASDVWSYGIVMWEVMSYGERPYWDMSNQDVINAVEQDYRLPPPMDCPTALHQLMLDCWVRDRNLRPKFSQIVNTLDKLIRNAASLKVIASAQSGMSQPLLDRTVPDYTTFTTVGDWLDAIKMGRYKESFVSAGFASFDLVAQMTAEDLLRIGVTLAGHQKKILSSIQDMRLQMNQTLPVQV
Conditions: at 1 µM.

For test [13], the target named is T4, Ephrin type-B receptor 3 (Homo sapiens). Conditions: at 10 µM.
In test [14] the target is T5, Ephrin type-B receptor 4 (Homo sapiens) (UniProt P54760).
T5 sequence (whole entry): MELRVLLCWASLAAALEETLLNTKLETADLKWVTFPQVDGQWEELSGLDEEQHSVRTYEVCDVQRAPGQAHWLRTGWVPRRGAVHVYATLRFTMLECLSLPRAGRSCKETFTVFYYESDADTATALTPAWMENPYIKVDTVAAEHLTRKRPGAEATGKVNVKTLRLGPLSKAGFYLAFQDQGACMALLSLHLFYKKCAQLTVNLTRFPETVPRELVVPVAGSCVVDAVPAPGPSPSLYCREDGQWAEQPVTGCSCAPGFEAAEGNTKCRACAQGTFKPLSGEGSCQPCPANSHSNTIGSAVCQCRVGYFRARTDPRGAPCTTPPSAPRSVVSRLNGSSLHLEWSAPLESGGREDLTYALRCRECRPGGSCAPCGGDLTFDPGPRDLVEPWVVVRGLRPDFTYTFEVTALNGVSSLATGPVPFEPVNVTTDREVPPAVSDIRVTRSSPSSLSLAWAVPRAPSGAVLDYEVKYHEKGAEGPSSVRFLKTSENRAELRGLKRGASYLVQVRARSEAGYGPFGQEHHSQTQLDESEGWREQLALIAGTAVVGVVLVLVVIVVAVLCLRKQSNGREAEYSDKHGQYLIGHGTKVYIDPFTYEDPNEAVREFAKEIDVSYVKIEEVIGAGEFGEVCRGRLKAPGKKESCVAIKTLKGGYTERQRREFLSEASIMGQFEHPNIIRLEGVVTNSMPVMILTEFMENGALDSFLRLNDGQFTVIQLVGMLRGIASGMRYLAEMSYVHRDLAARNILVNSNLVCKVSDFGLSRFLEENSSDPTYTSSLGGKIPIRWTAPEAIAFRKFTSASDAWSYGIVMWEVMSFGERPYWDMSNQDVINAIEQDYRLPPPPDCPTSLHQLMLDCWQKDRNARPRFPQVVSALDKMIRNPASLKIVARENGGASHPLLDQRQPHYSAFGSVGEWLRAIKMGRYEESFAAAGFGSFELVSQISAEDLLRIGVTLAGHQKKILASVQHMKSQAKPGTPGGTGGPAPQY
The following applies: at 1 µM.

The target in test [15] is T5, Ephrin type-B receptor 4 (Homo sapiens). Conditions: at 10 µM.
The target in test [16] is Receptor tyrosine-protein kinase erbB-4 (Homo sapiens) (UniProt Q15303). The following applies: at 1 µM.
For test [17], the target named is Focal adhesion kinase 1 (Homo sapiens) (UniProt Q05397). The following applies: at 1 µM.
Sequence of Focal adhesion kinase 1 (Homo sapiens) (Q05397 2-1052 limits assumed): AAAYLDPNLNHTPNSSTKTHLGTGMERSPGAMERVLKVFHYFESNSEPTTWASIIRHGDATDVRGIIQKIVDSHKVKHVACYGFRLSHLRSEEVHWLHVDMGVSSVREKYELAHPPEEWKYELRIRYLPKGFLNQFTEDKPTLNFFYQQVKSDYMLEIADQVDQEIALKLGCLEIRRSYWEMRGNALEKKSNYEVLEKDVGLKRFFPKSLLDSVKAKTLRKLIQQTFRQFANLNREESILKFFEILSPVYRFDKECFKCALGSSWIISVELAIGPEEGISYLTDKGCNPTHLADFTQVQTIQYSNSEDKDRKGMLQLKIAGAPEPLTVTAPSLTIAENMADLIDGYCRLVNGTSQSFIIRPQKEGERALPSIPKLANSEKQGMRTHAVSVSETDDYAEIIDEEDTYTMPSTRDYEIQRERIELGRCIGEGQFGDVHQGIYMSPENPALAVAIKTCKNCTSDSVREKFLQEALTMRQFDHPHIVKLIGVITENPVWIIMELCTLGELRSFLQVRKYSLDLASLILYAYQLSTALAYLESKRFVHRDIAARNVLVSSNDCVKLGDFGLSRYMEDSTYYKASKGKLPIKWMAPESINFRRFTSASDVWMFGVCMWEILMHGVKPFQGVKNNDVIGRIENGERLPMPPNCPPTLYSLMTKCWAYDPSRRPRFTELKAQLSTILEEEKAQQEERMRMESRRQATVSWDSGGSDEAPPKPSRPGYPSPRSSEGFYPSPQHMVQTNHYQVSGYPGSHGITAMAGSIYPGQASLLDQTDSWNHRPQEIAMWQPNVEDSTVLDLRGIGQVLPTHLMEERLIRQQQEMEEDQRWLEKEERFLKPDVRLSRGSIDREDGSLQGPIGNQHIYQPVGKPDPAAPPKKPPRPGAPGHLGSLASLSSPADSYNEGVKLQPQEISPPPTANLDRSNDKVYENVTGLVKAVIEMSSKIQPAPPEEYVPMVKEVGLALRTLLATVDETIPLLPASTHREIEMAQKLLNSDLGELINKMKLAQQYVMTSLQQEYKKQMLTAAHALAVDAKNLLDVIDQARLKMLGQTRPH

Sequence of Ephrin type-A receptor 7 (Homo sapiens) (Q15375 28-998 limits assumed): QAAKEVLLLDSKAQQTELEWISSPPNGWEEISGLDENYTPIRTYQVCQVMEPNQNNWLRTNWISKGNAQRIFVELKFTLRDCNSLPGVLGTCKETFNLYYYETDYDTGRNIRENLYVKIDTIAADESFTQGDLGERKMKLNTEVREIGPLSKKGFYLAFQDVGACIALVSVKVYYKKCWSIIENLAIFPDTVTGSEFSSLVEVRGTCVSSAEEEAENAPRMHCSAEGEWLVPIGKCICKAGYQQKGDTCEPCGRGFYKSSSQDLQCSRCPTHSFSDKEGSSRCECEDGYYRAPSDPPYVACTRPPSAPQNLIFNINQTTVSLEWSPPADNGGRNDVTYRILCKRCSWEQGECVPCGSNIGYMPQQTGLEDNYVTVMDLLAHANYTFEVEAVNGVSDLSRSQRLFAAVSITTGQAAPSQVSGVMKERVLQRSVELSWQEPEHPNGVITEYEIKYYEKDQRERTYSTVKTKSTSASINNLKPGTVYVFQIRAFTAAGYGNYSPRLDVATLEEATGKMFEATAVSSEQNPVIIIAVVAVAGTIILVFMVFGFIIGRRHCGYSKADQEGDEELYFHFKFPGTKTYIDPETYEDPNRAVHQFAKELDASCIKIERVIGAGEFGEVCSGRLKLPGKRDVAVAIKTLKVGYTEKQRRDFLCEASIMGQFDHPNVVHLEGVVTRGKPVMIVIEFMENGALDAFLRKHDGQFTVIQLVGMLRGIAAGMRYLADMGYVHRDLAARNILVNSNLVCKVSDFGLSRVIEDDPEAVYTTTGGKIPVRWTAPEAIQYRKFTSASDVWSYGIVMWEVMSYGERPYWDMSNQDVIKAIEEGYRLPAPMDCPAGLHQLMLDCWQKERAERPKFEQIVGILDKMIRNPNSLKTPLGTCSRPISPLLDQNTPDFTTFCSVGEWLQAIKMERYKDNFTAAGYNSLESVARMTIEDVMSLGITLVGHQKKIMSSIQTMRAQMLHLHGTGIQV
Sequence of Ephrin type-A receptor 5 (Homo sapiens) (P54756 whole entry): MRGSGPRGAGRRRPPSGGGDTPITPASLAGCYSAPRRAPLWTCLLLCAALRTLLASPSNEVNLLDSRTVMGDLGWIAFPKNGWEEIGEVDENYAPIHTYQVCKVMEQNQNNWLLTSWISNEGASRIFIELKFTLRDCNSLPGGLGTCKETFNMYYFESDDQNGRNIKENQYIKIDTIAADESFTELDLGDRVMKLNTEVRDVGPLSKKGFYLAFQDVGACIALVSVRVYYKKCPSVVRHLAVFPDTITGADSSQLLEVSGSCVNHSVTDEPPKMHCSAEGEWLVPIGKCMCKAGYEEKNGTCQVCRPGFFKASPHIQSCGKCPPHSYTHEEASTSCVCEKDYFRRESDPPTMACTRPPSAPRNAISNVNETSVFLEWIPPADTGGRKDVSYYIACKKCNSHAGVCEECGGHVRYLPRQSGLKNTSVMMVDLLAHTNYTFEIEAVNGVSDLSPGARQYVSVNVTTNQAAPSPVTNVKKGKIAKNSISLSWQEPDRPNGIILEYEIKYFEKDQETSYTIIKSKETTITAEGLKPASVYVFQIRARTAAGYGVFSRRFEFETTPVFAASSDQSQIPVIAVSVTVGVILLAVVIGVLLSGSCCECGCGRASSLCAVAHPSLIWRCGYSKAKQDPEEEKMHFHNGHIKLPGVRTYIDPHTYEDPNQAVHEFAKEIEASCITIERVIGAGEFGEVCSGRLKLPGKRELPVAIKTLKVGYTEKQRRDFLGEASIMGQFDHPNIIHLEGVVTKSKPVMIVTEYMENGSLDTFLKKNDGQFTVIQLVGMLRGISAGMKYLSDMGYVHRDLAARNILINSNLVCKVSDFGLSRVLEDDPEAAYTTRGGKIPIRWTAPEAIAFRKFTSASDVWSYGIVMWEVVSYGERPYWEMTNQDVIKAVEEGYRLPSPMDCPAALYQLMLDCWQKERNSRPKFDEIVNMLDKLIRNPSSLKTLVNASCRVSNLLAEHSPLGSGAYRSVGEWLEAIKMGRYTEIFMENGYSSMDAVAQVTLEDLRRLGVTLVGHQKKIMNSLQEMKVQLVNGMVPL
Sequence of Ephrin type-A receptor 4 (Homo sapiens) (P54764 whole entry): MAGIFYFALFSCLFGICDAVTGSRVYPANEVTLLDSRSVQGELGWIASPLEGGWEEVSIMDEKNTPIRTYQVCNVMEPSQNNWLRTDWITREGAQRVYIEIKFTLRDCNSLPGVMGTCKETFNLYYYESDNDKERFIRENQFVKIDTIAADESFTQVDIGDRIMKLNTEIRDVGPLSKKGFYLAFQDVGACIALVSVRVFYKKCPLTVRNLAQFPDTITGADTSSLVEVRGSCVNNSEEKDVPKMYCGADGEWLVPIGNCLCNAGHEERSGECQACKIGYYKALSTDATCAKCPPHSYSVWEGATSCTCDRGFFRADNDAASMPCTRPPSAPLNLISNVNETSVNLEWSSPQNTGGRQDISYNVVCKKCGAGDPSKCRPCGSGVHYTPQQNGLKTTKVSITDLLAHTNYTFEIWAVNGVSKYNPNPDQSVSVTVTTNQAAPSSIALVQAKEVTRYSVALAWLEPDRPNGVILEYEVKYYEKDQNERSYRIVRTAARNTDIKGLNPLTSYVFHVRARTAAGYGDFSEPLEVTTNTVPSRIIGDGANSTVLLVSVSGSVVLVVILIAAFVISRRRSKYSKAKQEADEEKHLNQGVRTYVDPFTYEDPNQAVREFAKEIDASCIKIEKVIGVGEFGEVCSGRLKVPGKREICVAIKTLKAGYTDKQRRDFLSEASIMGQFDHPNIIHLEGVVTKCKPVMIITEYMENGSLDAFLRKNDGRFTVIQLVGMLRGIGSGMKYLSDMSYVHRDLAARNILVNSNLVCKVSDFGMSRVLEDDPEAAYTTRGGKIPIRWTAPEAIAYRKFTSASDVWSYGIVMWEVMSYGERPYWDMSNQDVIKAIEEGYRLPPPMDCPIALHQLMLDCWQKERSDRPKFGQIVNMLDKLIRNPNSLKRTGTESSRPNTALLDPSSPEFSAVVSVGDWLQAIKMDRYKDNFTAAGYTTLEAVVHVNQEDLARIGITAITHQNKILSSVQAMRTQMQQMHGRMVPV

A word on the residual activity: it is the signal under treatment as a percentage of the control signal. Turning to `CO[C@@H]1[C@H](N(C)C(=O)c2ccccc2)C[C@H]2O[C@]1(C)n1c3ccccc3c3c4c(c5c6ccccc6n2c5c31)C(=O)NC4`, the residual activity in test [1] was determined as 99%; in [2], 103%; in test [3] it was 90%; in [4], 97%; in [5], 86%; in [6], 94%. The residual activity is 70% in test [7]; 94% in test [8]; 97% in test [9]; 111% in test [10]; 222% in test [11]; 119% (inactive) in test [12]. In addition, the residual activity was 130% in test [13]; 107% in [14]; 372% in test [15]; 67% in [16]; 90% in [17].
